The values that follow come from PubChem BioAssay (NCI).

What all share (assay): NCI-60 one-dose screen, 48 h (100 = growth as untreated, 0 = no growth, -100 = all killed)
Common to all, as to conditions: 10 µM unless noted

Assay [1] has as its system NCI-H23 lung.
Assay [2] relates to NCI-H226 lung.
Assay [3] deals with NCI-H322M lung.
Assay [4] deals with HOP-62 NSCLC.
Assay [5] relates to NCI-H460 lung.
Assay [6] relates to HOP-92 NSCLC.
Assay [7] relates to NCI-H522 lung.
Assay [8] concerns 786-0 renal.
Assay [9] relates to COLO 205 colon.
The test system of assay [10] is DU-145 prostate.
In assay [11] the test system is K-562 leukemia.
Assay [12] deals with MALME-3M melanoma.
Assay [13] has as its system MDA-MB-231 breast.
In assay [14] the test system is SF-268 CNS.
Assay [15] concerns SF-295 CNS.
Assay [16] concerns SF-539 CNS.
In assay [17] the test system is UACC-257 melanoma.
Assay [18] relates to M14 melanoma.
Assay [19] relates to RXF 393 renal.
The test system of assay [20] is A549/ATCC NSCLC.

This is part of a sample that, as a whole, favours compounds with a hit. Of some 83,000 tested, about 20% had one in any assay.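 Growth was measured after 48 h exposure to one concentration of compound in 96-well plates. Values under 10 count as active.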 Values without a mark were called inactive. Active and inactive are the calls of the source.

As for `CN1CCN(c2ccc3nc(-c4cc(C(C)(C)C)c(O)c(C(C)(C)C)c4)[nH]c3c2)CC1`, the growth in assay [1] was 92.6%; in assay [2] it was 96%; in [3], 81%; in assay [4] it was 69.8%; in [5], 3.88% (active); in assay [6], 48.6%. The growth in assay [7] is 75.5%; in assay [8], 55.4%; in assay [9], -56.7% (active); in assay [10], 77.6%; in [11], -11.3% (active); in assay [12], -91.6% (active). The growth is 38.6% in [13]; 72.7% in [14]; 93.7% in assay [15]; 64.4% in assay [16]; -53.2% (active) in assay [17]; 11% in [18].

For the compound `CC(=O)[C@@H]1CC[C@]2(C(=O)n3ccnc3)CC[C@]3(C)[C@H](CC[C@@H]4[C@@]5(C)Cc6c([nH]c7ccccc67)C(C)(C)[C@@H]5CC[C@]43C)[C@@H]12`, the growth in assay [1] is 87.8%; in assay [2], 76.3%; in assay [3], 95.3%; in assay [4] it was 95.7%; in assay [5], 80.9%; in assay [6], 93.9%. Moreover, the growth in [7] is 82.9%; in assay [8], 94.4%; in assay [9] it was 101%; in assay [10] it was 98.5%; in [11], 67.7%; in assay [12] it was 102%. The growth in [13] was 90.7%; in assay [19], 106%; in assay [14], 90.8%; in assay [15], 82.8%; in assay [16], 97%; in assay [17] it was 97.1%. In addition, the growth in [18] was 96.1%.

As to `C1=C2CNCC3=Cc4ccc5ccccc5c4OC23Oc2c1ccc1ccccc21`, the growth in assay [1] is 52.8%; in [2], 67.7%; in [3], 98%; in assay [4], 43.6%; in assay [5] it was 33.5%; in [6] it was 37.2%. The growth in [7] is 0.285% (active); in assay [20] it was 50.6%; in assay [9], 50.8%; in assay [10], 65.3%; in [11], 18.8%; in [12], 60.6%. In addition, the growth in [13] is 51.3%; in [19], -3.36% (active); in assay [14], 42.7%; in [15] it was 11.6%; in assay [16], 50.5%; in [17], 60.9%. In assay [18], the growth was 2.63% (active).

For `CCCOc1nc(SCCC)nc2c1cnn2-c1ccccc1`, the growth is 93.8% in assay [1]; 96.6% in assay [2]; 137% in assay [3]; 126% in assay [4]; 101% in assay [5]; 98.2% in assay [6]. The growth is 3.95% (active) in assay [7]; 100% in assay [20]; 105% in assay [8]; 103% in [9]; 110% in assay [10]; 119% in assay [12]. Also, the growth was 105% in assay [13]; 87.7% in assay [14]; 108% in [15]; 98.4% in [16]; 113% in [17]; 109% in assay [18].

For the compound `CC(Oc1ccc(C(=O)NS(=O)(=O)C(C)(C)C)cc1C(F)(F)F)c1ccc(Oc2ccccc2)cn1` (configuration not stated), the growth was 83.8% in [1]; 81.5% in assay [2]; 88.3% in assay [3]; 78.2% in assay [4]; 96.9% in assay [5]; 73.1% in [6]. The growth is 17.2% in [7]; 77.7% in assay [8]; 77.1% in assay [9]; 97% in [10]; 34.7% in assay [11]; 59.4% in assay [12]. The growth in [13] is 81%; in assay [19], 65.8%; in [14] it was 67.8%; in [15], 55.9%; in assay [16], 76%; in assay [17], 78.9%. Further, in [18], the growth is 57.3%.

Regarding `Cc1cccc(Oc2ccc(Nc3ncnc4ccc(NC(=O)CNCCO)cc34)cc2Cl)c1`, the growth is 85.1% in [1]; 96.7% in [2]; 18.9% in [3]; 78.2% in assay [4]; 39.2% in assay [5]; 30.4% in assay [6]. The growth was 31.6% in assay [7]; 55.7% in [8]; 56.2% in assay [9]; 44.3% in assay [10]; 13.5% in [11]; 70.5% in assay [12]. The growth in [13] is 74.3%; in [14], 61.7%; in assay [15], 79.9%; in assay [16], 64.6%; in [17], 93.4%; in assay [18], 74.3%.

With `CN1C2CCC1CN(c1cnc(C(=O)Nc3cc(F)cc4cccnc34)cn1)C2`, the growth in assay [1] is 46.8%; in [2], 88.9%; in [3], 74.6%; in assay [4] it was 88.6%; in [5] it was 83.4%; in assay [6], 81.2%. Moreover, the growth in [7] is 24.4%; in [8], 51.8%; in assay [9], 10.4%; in assay [10] it was 74.6%; in assay [11] it was 15.7%; in assay [12], 41%. Moreover, the growth is 31.4% in assay [13]; 85.6% in assay [14]; 97.6% in assay [15]; 70.4% in assay [16]; 42.7% in assay [17]; 54.3% in assay [18].

In the case of `NC(=O)c1ccc[n+](CC(=O)N2CCN(c3cc4c(cc3F)c(=O)c(C(=O)O)cn4C3CC3)CC2)c1`, the growth was 92.4% in assay [1]; 97.3% in assay [2]; 104% in assay [3]; 111% in [4]; 101% in [5]; 133% in [6]. Also, the growth is -73.1% (active) in [7]; 104% in [20]; 74.6% in assay [8]; 63.1% in assay [9]; 96.4% in assay [10]; 6.59% (active) in assay [12]. In addition, the growth was 99.8% in assay [13]; 76.7% in [14]; 108% in [15]; 88.6% in assay [16]; 89.4% in assay [17]; 76.4% in assay [18].
